PubChem BioAssay
Results with a measured potency or affinity are listed apart. Activity calls are given as the source filed them. No rule for the calls is given here.

The compounds below were run against Plasmodium falciparum protein kinase 6 (PK6, PF3D7_1337100) (UniProt Q8IDW1) (assay: PfPK6 kinase inhibitors, biochemical, TCAMS library (AID 1159586)). Details: recombinant PfPK6, Kinase-Glo ATP depletion luminescence.
Plasmodium falciparum protein kinase 6 (PK6, PF3D7_1337100), sequence (Q8IDW1 1-305): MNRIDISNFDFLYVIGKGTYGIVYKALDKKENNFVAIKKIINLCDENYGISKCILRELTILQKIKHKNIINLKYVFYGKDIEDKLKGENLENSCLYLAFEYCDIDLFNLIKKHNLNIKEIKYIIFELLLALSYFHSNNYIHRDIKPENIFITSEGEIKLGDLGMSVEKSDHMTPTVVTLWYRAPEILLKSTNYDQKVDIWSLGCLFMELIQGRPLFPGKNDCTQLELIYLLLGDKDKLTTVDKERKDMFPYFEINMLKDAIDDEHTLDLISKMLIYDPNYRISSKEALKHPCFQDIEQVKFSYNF
`COc1cc2nc(C)nc(Nc3ccc(Oc4ccccc4)cc3)c2cc1OC` was tested, and the outcome was “inactive”. With `Cc1ccc(CN(Cc2ccc(C(=O)N(C)C)cc2)Cc2ccc3c(c2)OCCO3)cc1C` the outcome was “inactive”. For `Cc1cc(CN2CC[C@H](NC(=O)c3ccc(Cl)c(Cl)c3)C2)ccc1OCCCN(C)C`, the outcome was “inactive”. `O=C(Nc1cccc(-c2csc(-c3nc4ccccc4[nH]3)c2)c1)c1ccoc1` was tested, and the outcome was “inactive”. For `CCC[C@@H]([C@@H](CC1CCCCC1)C(=O)NC(C(=O)Nc1nccs1)C(CC)c1ccccc1)N(O)C=O` (stereo partly specified), the outcome was “inactive”. `FC(F)(F)c1ccc2nc(-c3ccc(-c4ccc(CNCc5cnn(-c6ccccc6)n5)cc4)s3)[nH]c2c1` was tested, and the outcome was “inactive”. For `CN1CCN(CC(=O)Nc2cccc(-c3cccc(-c4nc5ccc(F)cc5[nH]4)c3)c2)CC1`, the outcome was “inactive”. With `CN(C)c1ccc(CN2CCC(NC(=O)c3ccc(-c4ccc(N(C)C)cc4)s3)CC2)cc1` the outcome was “inactive”. For `CN1CCC(NCc2cccc(-c3ccc(S(=O)(=O)NCCN4CCCC4)s3)c2)CC1`, the outcome was “inactive”. With `CC(C)Oc1cccc(-c2ccc(C(=O)NCC3CCCN(Cc4cccc(C(F)(F)F)c4)C3)s2)c1` (stereo unspecified) the outcome was “inactive”. `Cc1cc(NN=Cc2ccc(F)cc2)c2cccc(C)c2n1` was tested, and the outcome was “inactive”. With `N#Cc1cccc(Nc2nccc(NCC(O)c3ccc(C(F)(F)F)cc3)n2)c1` (stereo unspecified) the outcome was “inactive”. For `NC(=NCCc1ccccc1Cl)c1ccc2ccccc2c1`, the outcome was “inactive”. For `CCOC(=O)c1cncc(/C=C/c2cc(C)cnc2N)c1`, the outcome was “inactive”. With `O=[N+]([O-])c1cccc(CNCC2CCN(Cc3ccc(C(F)(F)F)cc3)CC2)c1` the outcome was “inactive”. For `CCOC(=O)COc1cccc(CNc2ccc3nc(N)nc(N)c3c2)c1`, the outcome was “inactive”.
